Rango-impB inh = qHTS Assay for Inhibitors of Rango (Ran-regulated importin-beta cargo) - Importin beta complex formation | Rango CFP/YFP FRET sensor + importin beta, 45 min | Potency, µM (series often up to 92.2 µM), for inactives: at the top dose inhibition of complex formation | actives 0.031% (n = 340,000); calls by dose curve;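 also: 0% = DMSO wells and 100% = buffer wells lacking importin beta; nearly all actives have a fitted effect of over 15% in size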
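FRET biosensor Rango (snurportin 1 IBB between N-terminal EYFP and C-terminal Cerulean), 50 nM in PBS/1 mM DTT/0.02% Tween-20/0.1% BSA, preincubated 5 min RT with compound; 0.125 microM importin beta added, 45 min RT, CFP/YFP FRET ratio read.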
Tb PGK inh = qHTS Assay to Find Inhibitors of Phosphoglycerate Kinase | Phosphoglycerate kinase, glycosomal (Trypanosoma brucei brucei), P07378 | Potency, µM (top dose mostly 57.5 µM), for inactives: at the highest dose activity change, negative = inhibition, most hits filed as inhibitors | PGK/GAPDH coupled, Kinase-Glo luminescence, 60 min | actives 0.043% (n = 380,000); also: % is scaled to controls: 0 for no effect and ±100 for the full control effect; nearly all actives have a fitted effect of over 60% in size
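Recombinant glycosomal PGK reaction used 1,3-bisphosphoglycerate generated in-well by GAPDH (100nM final) in 100mM TEA pH 7.6, 5mM MgCl2, 0.01% Tween-20. After 60 minutes at room temperature, ATP was read by Kinase-Glo Plus luminescence end-point.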
ELG1 DNA repair = qHTS screen for small molecules that inhibit ELG1-dependent DNA repair in human embryonic kidney (HEK293T) cells expressing luciferase-tagged ELG1. Potency, µM (doses to about 46.1 µM), without a hit: top-dose activity change, negative = inhibition, actives largely listed as inhibitors. HEK293T ELG1-luciferase reporter, luminescence, 16 h; DNA damage induced by 5-fluorouridine. AID 504467, 2011. actives 2.3% (n = 330,000); also: % is scaled to controls: 0 for no effect and ±100 for the full control effect; nearly all actives have a fitted effect of over 55% in size
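Step one: seed 2,000 cells per well. Step two: pin-transfer compound or DMSO alongside 5-fluorouridine. Step three: incubate 16 hr, 37 °C, 5% CO2. Step four: add ONE-Glo, wait 30 min, read luminescence.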
Rango release inh = qHTS Assay for Inhibitors of RanGTP induced Rango (Ran-regulated importin-beta cargo) - Importin beta complex dissociation; Snurportin-1 (Homo sapiens) + GTP-binding nuclear protein Ran (Homo sapiens) + Importin …; Biochemical FRET Rango-importin beta, RanGTP-induced dissociation; Potency, µM (top dose mostly 46.1 µM), inactives show top-dose activity change, negative = inhibition; actives 0.071% (n = 340,000); AID 540253, 2011; calls by dose curve; also: % of control where 0% means no effect; nearly all actives have a fitted effect of over 45% in size
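Quantitative HTS using a FRET biosensor: 0.1 uM Rango, 0.25 uM importin beta, 0.6 uM Ran, 2 mM GTP, 0.2 uM RCC1 final, PBS with DTT, Tween-20 and BSA. Post-read taken 45 min after Ran addition.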
Tb PFK block = qHTS Assay to Find Inhibitors of T. brucei phosphofructokinase | actives 0.17% (n = 330,000) | ATP-dependent 6-phosphofructokinase (Trypanosoma brucei brucei), O15648 | Potency, µM (highest dose often 57.5 µM), inactives show at the top dose activity, negative = inhibition, most hits filed as inhibitors | T. brucei PFK, ADP-Glo luminescence;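 also: 0% = uninhibited 1x PFK enzyme wells and -100% = no-enzyme wells; nearly all actives have a fitted effect of over 60% in size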
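ADP-Glo luminescence quantified ADP after 45 min at room temperature, with 1.25 nM T. brucei PFK, 0.1 mM ATP and 0.5 mM fructose-6-phosphate in pH 8.0 TEA buffer. qHTS titrations up to 57 µM; curves classified by quality.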
PKM2 act = qHTS Assay for Activators of Human Muscle isoform 2 Pyruvate Kinase. Pyruvate kinase PKM (Homo sapiens), P14618. purified PKM2, Kinase-Glo ATP luminescence, activation; response scale: 0% is enzyme alone, no compound. Potency, µM (series often up to 57.5 µM), for the others: at the top dose activation, actives largely listed as activators. actives 0.34% (n = 260,000); also: % is scaled to controls: 0 for no effect and ±100 for the full control effect; nearly all actives have a fitted effect of over 55% in size
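Kinase-Glo luminescence reports ATP generated from ADP (0.1 mM) and PEP (0.5 mM) by purified hPK-M2 after 1 h at room temperature, pH 7.2 imidazole buffer; intermediate enzyme activity allows detecting inhibitors and activators.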
The depositor's hits bear a star; i = inactive; ? = inconclusive; · = no result given. Compounds with a hit are over-represented: about 2.4% of the library has one in this group of screens. Unless noted, calls follow the shape of the dose curve; as a rule, active = well fitted curve in the direction sought with a large enough effect; inconclusive = small, poorly fitted or top-dose-only effect, or another doubt; inactive = no such curve, though single readings can be large; an effect the other way counts as inactive or inconclusive. Potency is read from the fitted curve at half-maximal effect.

SMILES	Rango-impB inh	Tb PGK inh	ELG1 DNA repair	Rango release inh	Tb PFK block	PKM2 act
CCN(CC)CCn1c(-c2ccccc2)nc2c(NC3CCCCC3)nc(C)nc21	·	·	·	·	·	2%
CCc1ccc(NC(=O)CSc2nccn2-c2cccc(C)c2C)cc1	·	-10%	·	·	·	·
COc1ccc(CCNC(=O)c2ccc(Cl)c(S(=O)(=O)N3CCCCCC3)c2)cc1	-2%	-4%	?	13%	-1%	·
COc1ccc(S(=O)(=O)N2CCC(C(=O)c3ccc4c(c3)OCCO4)CC2)cc1	2%	3%	-23%	-1%	0%	0%
O=C(NCC1CCN(c2ccc(S(=O)(=O)N3CCOCC3)cc2)CC1)c1ccc(Cl)cc1	2%	1%	21µM*	0%	-3%	-3%
COC(=O)CSc1cc(C(=O)c2nccn2C)c2ccccc2n1	-4%	-9%	-2%	0%	4%	18%
c1nc(NCCN2CCOCC2)c2sc3nc(N4CCOCC4)c4c(c3c2n1)CCC4	-2%	-10%	23µM*	-10%	2%	2%
CC(C)NC(=O)CN1C(=O)CCn2nc(-c3cn(C)c4ccccc34)cc21	·	i	·	·	·	·
COc1ccc(CCNC(=O)CCc2c(C)c3cc4c(C)coc4cc3oc2=O)cc1	·	i	·	·	·	·
Cn1cnnc1Sc1cc(N2CCN(S(=O)(=O)c3ccc(Cl)c(Cl)c3)CC2)ccc1[N+](=O)[O-]	1%	2%	3%	-9%	-2%	2.8µM*
Cc1ccc(-c2csc3nc(SCC(=O)N(C)C)n(Cc4ccccc4)c(=O)c23)cc1	1%	-11%	21µM*	-1%	-2%	-14%
COc1ccc2c(C)cc(Sc3nnnn3-c3ccccc3)nc2c1	-3%	i	26µM*	-10%	0%	11%
COc1ccc(C2=CC3=C(Br)C(=O)C(C)(O)C(=O)C3=CO2)cc1 (stereo not given)	?	20µM*	?	?	-12%	0%
CCn1c(=O)c(CCC(=O)N2CCN(c3ccccn3)CC2)c(C)c2c(C)nn(-c3ccccc3)c21	4%	-8%	16µM*	5%	0%	·
COc1ccc(-n2nnnc2SCC(=O)Nc2ccc3c(c2)OCCO3)c(OC)c1	1%	-4%	21µM*	6%	0%	-1%
CCOC(=O)N1CCN(C(=O)COC(=O)c2ccc(Cl)nc2)CC1	0%	i	5%	-11%	0%	·
Cc1ccc2c(c1)cc(CN(Cc1cccnc1)C(=O)c1ccccc1)c1nnnn12	0%	-2%	?	-9%	-1%	-2%
CCC(=O)N(C)CCc1cc2c(c(OC)c1/C=N/NC(=O)[C@H]1C[C@@H]1c1ccccc1)OCO2	0%	-10%	?	8%	0%	0%
O=C(NCc1ccc(Cl)cc1)c1ccc2c(c1)N(Cc1ccccc1F)C(=O)c1ccccc1S2=O (stereo not given)	·	i	·	·	·	·
Cc1nccc(-c2cccc(NC(=O)Nc3ccc(Cl)cc3)c2)n1	-2%	-9%	-10%	1%	0%	-1%
O=C(CSc1nnc(COc2ccccc2)o1)NC1CC2CCC1C2 (stereo not given)	-1%	-2%	4%	0%	-14%	0%
CC(C)c1ccc(/C=C2\SC(=O)N(CC(=O)NCCCn3ccnc3)C2=O)cc1	6%	-7%	?	-4%	-1%	·
COc1ccc(-c2cc(C(=O)N3CCN(c4ncccn4)CC3)c3ccccc3n2)cc1OC	6%	-1%	6.5µM*	-1%	-6%	·
